Drawing on PubChem BioAssay AID2101 (National Center for Advancing Translational Sciences (NCATS), 2009), this text covers Potency for five compounds.

Several values for one entry are separate records, joined by “and”; a condition that tells them apart may be missing. Equal values may be shown once. About 300 (0.091%) of roughly 330,000 compounds were called active. Inconclusive results (about 4%) are left out. Calls follow the shape of the dose curve; as a rule, active = well fitted inhibition curve with a large enough effect; inconclusive = small, poorly fitted or top-dose-only effect, or effect the other way, or another doubt; inactive = no such curve, though single readings can be large or run the other way. Shown is part of a subset that was picked to be rich in actives. Where a call stands in place of a potency, no number is given. Some structures have more than one record in an assay (separate samples or runs), and their calls can disagree.
Potency is read from the fitted curve at half-maximal effect.

The test concerns the target Lysosomal acid glucosylceramidase (Homo sapiens) (UniProt P04062). Briefly: qHTS Assay for Inhibitors and Activators of N370S glucocerebrosidase as a Potential Chaperone Treatment of Gaucher Disease. To be noted: N370S GC spleen homogenate, 4MU-glucoside fluorescence; series mostly up to 59.4 µM. An excerpt: NIH Chemical Genomics Center [NCGC]
NIH Molecular Libraries Probe Production Centers Network [MLPCN]
Assay Submitter (PI): Wei Zheng
Glucocerebrosidase (GC) catalyzes the hydrolysis of beta-glucocerebroside to glucose and ceramide in lysosomes. Mutations in the glucocerebrosidase gene result in Gaucher disease, an autosomal recessive lysosomal storage disorder. Many of the mutations encountered in patients with Gaucher disease are missense alterations that may cause misfolding, decreased stability and/or mistrafficking of this lysosomal protein. […] These inhibitors include iminosugar analogs and three non-iminosugar inhibitors identified from a previous HTS of 62,000 compounds with the wild type recombinant enzyme. However, the enhancement of enzyme activity by the chaperone action of an enzyme inhibitor must be balanced against the direct inhibition of the enzyme. An enzyme activator could also function as a chaperone by binding to the enzyme and helping to correct its misfolding and mistrafficking. While activators for GC have not yet been identified, they may have better therapeutic potential than inhibitors. Therefore the discovery and development of chemical activators may provide a new strategy for the chaperone therapy.
We have optimized a new assay using N370S mutant GC derived from the spleen of a Gaucher patient. […] In addition, the MLPCN compound library has expanded, which increases the chance of finding new and better probes.
NCGC Assay Protocol Summary:
This is a fluorogenic enzyme assay with 4-methylumbelliferyl-beta-D-glucopyranoside as the substrate and N370S glucocerebrosidase from human spleen homogenate as the enzyme preparation. Upon the hydrolysis of this fluorogenic substrate, the resulting product, […] which can be detected by a standard fluorescence plate reader. Data were normalized to the controls for basal activity (without enzyme) and 100% activity (with enzyme). The AC50 values were determined from concentration-response data modeled with the standard Hill equation.
Assay buffer: 50 mM citric acid (titrated with potassium phosphate to pH 5.0), 100 mM potassium chloride, 10 mM sodium chloride, 1 mM magnesium chloride, 0.01% Tween-20.
1536-well assay protocol:
(1) Add 2 ul/well of spleen homogenate (27 ug final)
(2) Add 23 nL compounds in DMSO solution. The final titration was 0.5 nM to 58 uM.
(3) Add 2 ul of substrate (1 mM final)
(4) Incubate at 37C for 40 min.
(5) Add 2 ul stop solution (1M NaOH and 1M Glycine mixture, pH 10)
(6) Detect the assay plate in a ViewLux plate reader (PerkinElmer) with Ex=365 nm and Em=440nm.
Keywords: Glucocerebrosidase, beta-glucosidase, Gaucher Disease, pharmacological chaperone, chaperone therapy, high throughput screening, glucocerebrosidase inhibitor, MLSMR, MLSCN, NIH Roadmap, qHTS and NCGC
`CNCC[C@H](Oc1ccc(C(F)(F)F)cc1)c1ccccc1`: the Potency result was “inactive and 8.91 µM (active)”. `CC(=O)[O][Sn]([c]1ccccc1)([c]1ccccc1)[c]1ccccc1`: the Potency entry is “inactive”.

For the compound `CC(CCC(=O)O)C1CCC2C3C(O)C[C@@H]4CC(O)CC[C@@]4(C)C3CC[C@@]12C` (stereo not given in full), the Potency result was “inactive”. Turning to `CC(Cl)Cl`, the Potency result was “inactive”. On to `CC(C)CC(C)Nc1ccc(Nc2ccccc2)cc1` (stereo not given), for which the Potency result was “inactive”.
